Measured values as given in PubChem BioAssay (NCATS).
Results filed as inconclusive are left out. A call without a number means that no potency is given here. Active and inactive are the calls of the source. Unless noted, the call rests on the fitted dose curve; in most records, active means well fitted curve in the direction sought with a large enough effect; inconclusive means small, poorly fitted or top-dose-only effect, or another doubt; inactive means no such curve, though single readings can be large; an effect the other way counts as inactive or inconclusive.

Key:
[1] = Primary qHTS for inhibitors of La Crosse Virus (LACV) - induced cell death in SH-SY5Y cells (AID 1508616);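 further: top concentration of the series differs between compounds; higher means more rescue of cells from virus-induced death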
In short: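 SH-SY5Y cells (6000/well) plated 24 h, then given compounds by pin transfer and LACV at 0.01 MOI for 6 days at 37C. Viability measured by ATPLite luminescence, normalized to infected DMSO and uninfected DMSO.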

[2] = molecular target: Calcium and integrin-binding protein 1 (Homo sapiens) (UniProt Q99828); experiment: Validation qHTS for Identification of Calcium Integrin Binding protein 1 (CIB1) Competitor (AID 1508618)
Chain of Calcium and integrin-binding protein 1 (Homo sapiens) (Q99828 whole entry, looked up): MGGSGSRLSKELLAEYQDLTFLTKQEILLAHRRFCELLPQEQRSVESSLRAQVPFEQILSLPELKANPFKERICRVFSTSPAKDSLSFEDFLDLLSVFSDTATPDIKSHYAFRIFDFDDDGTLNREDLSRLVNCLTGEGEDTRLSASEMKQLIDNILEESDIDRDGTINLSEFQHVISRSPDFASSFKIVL
In short: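 CIB1-GST (1 uM final) in 5 mM HEPES pH 7.4, 125 mM NaCl, 5 mM CaCl2, 0.01% Tween20 was preincubated 15 min at room temperature with compound (up to 114 uM), then FITC-alphaIIb peptide (100 nM) added for 15 min; fluorescence polarization read.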

[3] = molecular target: Calcium and integrin-binding protein 1 (Homo sapiens) (UniProt Q99828); experiment: Primary qHTS for Identification of Calcium Integrin Binding Protein 1 (CIB1) Competitor (AID 1508620);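 further: GST tagged CIB1 binding a fluorescein labelled alphaIIb integrin peptide tracer; top concentration of the series differs between compounds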
In short: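 CIB1-GST (1 uM final) and compound incubated 15 min at room temperature before adding FITC-alphaIIb peptide tracer (100 nM final). Competition for binding read by fluorescence polarization (ex 480, em 540) after another 15 min at room temperature.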

[4] = Confirmatory qHTS for VERO E6 Cytotoxicity Assay: Counterscreen for SARS-CoV-2 CPE Assay (AID 1508605; calls by dose curve; further: series mostly up to about 20 µM; nearly all actives have a fitted effect of over 60% in size)
[5] = Primary qHTS for inhibitors of MERS-S pseudo-typed particle cell entry (AID 1479149; calls by dose curve; further: potency means the concentration at half of the fitted maximal effect; nearly all actives have a fitted effect of over 60% in size)
[6] = Primary qHTS for Vero E6 cytotoxicity: counterscreen for inhibitors of SARS-S pseudo-typed particle cell entry (AID 1479150; calls by dose curve; further: potency means the concentration at half of the fitted maximal effect)
[7] = Confirmatory qHTS for activators (rescue) of SARS-CoV-2 Cytopathic Effect (CPE) (AID 1508606; calls by dose curve; further: potency means the concentration at half of the fitted maximal effect; nearly all actives have a fitted effect of over 70% in size)

With `CCCN1CCC[C@@H]2Cc3[nH]ncc3C[C@H]21` the Potency [1] was “inactive”, the Potency [2] was “inactive” and the Potency [3] was “inactive”.
In the case of `O=C(O)C(=O)c1cn(Cc2ccccc2)c2ccc(-c3ccc(OC(F)(F)F)cc3)cc12`, the Potency [4] was “inactive” and the Potency [3] was “inactive”.
With `CC(=O)Oc1ccccc1C(=O)Nc1ncc([N+](=O)[O-])s1` the Potency [5] was 5.62 µM (active), the Potency [6] was 28.2 µM (active) and the Potency [7] was 5.01 µM (active).
In the case of `Cc1ccc(S(=O)(=O)N[C@@H](CCCCN)C(=O)CCl)cc1`, the Potency [1] was “inactive”, the Potency [2] was “inactive” and the Potency [3] was “inactive”.
In the case of `Cc1cccc(C)c1NC(=O)CN1CCCC1=O`, the Potency [1] was “inactive”, the Potency [2] was “inactive” and the Potency [3] was “inactive”.
For `CC(C)=CCOc1c2occc2cc2ccc(=O)oc12`, the Potency [1] was “inactive”, the Potency [2] was “inactive” and the Potency [3] was “inactive”.
In the case of `CNCCCC1c2ccccc2C=Cc2ccccc21`, the Potency [6] was “inactive” and the Potency [4] was “inactive”.
For `Cc1ccc(-c2nc3ccc(C)cn3c2CC(=O)N(C)C)cc1`, the Potency [1] was “inactive” and the Potency [3] was “inactive”.
With `CNCC[C@H](Oc1cccc2ccccc12)c1cccs1` the Potency [5] was 25.1 µM (active), the Potency [6] was “inactive” and the Potency [4] was “inactive”. The Potency [7] was 10 µM (active).
With `CCC1(C2=NCCN2)Cc2ccccc2O1` (configuration not stated) the Potency [1] was “inactive”, the Potency [2] was “inactive” and the Potency [3] was “inactive”.
With `O=C(O)c1ccc2[nH]cc(CCCCN3CC=C(c4ccccc4)CC3)c2c1` the Potency [1] was “inactive” and the Potency [3] was “inactive”.
For `COC1(CS(=O)c2ccccc2)CCN(CCc2c[nH]c3ccc(F)cc23)CC1` (configuration not stated), the Potency [3] was “inactive”.
For `NP(N)(=O)NC(=O)c1ccc(F)cc1`, the Potency [1] was “inactive” and the Potency [3] was “inactive”.
For `Cc1cc(SCc2sc(-c3ccc(C(F)(F)F)c(F)c3)nc2C)ccc1OCC(=O)O`, the Potency [3] was “inactive”.
With `C[C@@H]1[C@@H](CC(C[C@H]2O[C@@H]3O[C@]4(C)CC[C@@H]5[C@H](C)CC[C@@H]([C@H]2C)[C@@]35OO4)C[S+](=O)([O-])c2ccc(COC(=O)N(C)C)cc2)O[C@@H]2O[C@]3(C)CC[C@H]4[C@H](C)CC[C@@H]1[C@@]24OO3` (some centres not stated) the Potency [3] was “inactive”.
With `CC(C)(N)Cc1ccc(Cl)cc1` the Potency [1] was “inactive” and the Potency [3] was “inactive”.
In the case of `COc1ccc2c(c1OC)CN1CCc3cc4c(cc3C1C2)OCO4` (configuration not stated), the Potency [1] was “inactive” and the Potency [3] was “inactive”.
In the case of `CC(C)CC(N(C)C)C1(c2ccc(Cl)cc2)CCC1` (configuration not stated), the Potency [1] was “inactive” and the Potency [3] was “inactive”.
In the case of `CCN(CC)CCN1C(=O)CN=C(c2ccccc2F)c2cc(Cl)ccc21`, the Potency [1] was “inactive” and the Potency [3] was “inactive”.
With `NCCc1cc(O)c(O)cc1O` the Potency [1] was “inactive” and the Potency [3] was “inactive”.
With `CCOP(=S)(OCC)Oc1cc(C)nc(C(C)C)n1` the Potency [1] was “inactive” and the Potency [3] was “inactive”.
In the case of `CC1OC(C)OC(C)O1` (configuration not stated), the Potency [1] was “inactive” and the Potency [3] was “inactive”.
For `CN1C(=S)CN=C(c2ccccc2)c2cc(Cl)ccc21`, the Potency [1] was “inactive” and the Potency [3] was “inactive”.
In the case of `Cc1ccc2c(c1)C1CN(C)CCC1N2` (configuration not stated), the Potency [1] was “inactive” and the Potency [3] was “inactive”.
In the case of `COc1ccc(C(=O)c2c(C)n(CCN3CCOCC3)c3ccccc23)cc1`, the Potency [1] was “inactive” and the Potency [3] was “inactive”.
In the case of `CCOC(=O)C1(c2ccccc2)CCN(CCC(C#N)(c2ccccc2)c2ccccc2)CC1`, the Potency [1] was “inactive” and the Potency [3] was “inactive”.
For `C[C@]12CCC(=O)C(O)=C1CC[C@@H]1[C@@H]2CC[C@]2(C)C(=O)CC[C@@H]12`, the Potency [1] was “inactive” and the Potency [3] was “inactive”.
In the case of `CCC(=O)C(CC(C)N(C)C)(c1ccccc1)c1ccccc1` (configuration not stated), the Potency [3] was “inactive”.
For `C[C@@H]1[C@@H](C(=O)C[C@H]2O[C@@H]3O[C@]4(C)CC[C@@H]5[C@H](C)CC[C@@H]([C@H]2C)[C@@]35OO4)O[C@@H]2O[C@]3(C)CC[C@H]4[C@H](C)CC[C@@H]1[C@@]24OO3`, the Potency [3] was “inactive”.
For `CCN(C(C)=O)c1cccc(-c2ccnc3c(C#N)cnn23)c1`, the Potency [1] was “inactive” and the Potency [3] was “inactive”.
For `CCCC(C)(COC(N)=O)COC(=O)NC(C)C` (configuration not stated), the Potency [1] was “inactive” and the Potency [3] was “inactive”.
In the case of `CNC(=O)c1ccc(N2C(=S)N(c3ccc(C#N)c(C(F)(F)F)c3)C(=O)C23CCC3)cc1F`, the Potency [3] was “inactive”.
With `CC[N+]1(C)CCCC(OC(=O)C(O)(c2ccccc2)c2ccccc2)C1` (configuration not stated) the Potency [1] was “inactive” and the Potency [3] was “inactive”.
With `C#CCOC(C(=O)OCCN(C)C)(c1ccccc1)c1ccccc1` the Potency [1] was “inactive” and the Potency [3] was “inactive”.
With `CC[N+](CC)(CC)CC` the Potency [1] was “inactive” and the Potency [3] was “inactive”.
In the case of `CCN(CC)CCOC(=O)C(O)(c1ccccc1)c1ccccc1`, the Potency [1] was “inactive” and the Potency [3] was “inactive”.
With `C[C@]12C/C(=C/O)C(=O)C[C@@H]1CC[C@@H]1[C@@H]2CC[C@@]2(C)[C@H]1CC[C@]2(C)O` the Potency [1] was “inactive” and the Potency [3] was “inactive”.
In the case of `CO[C@]12CC[C@@]3(C[C@@H]1[C@](C)(O)C(C)(C)C)[C@@H]1Cc4ccc(O)c5c4[C@@]3(CCN1CC1CC1)[C@H]2O5`, the Potency [1] was “inactive” and the Potency [3] was “inactive”.
In the case of `CN(C)CCN(C)CCc1ccc(Cl)c(Cl)c1`, the Potency [3] was “inactive”.
With `CCCN1CCC[C@@H]2Cc3nc(N)ncc3C[C@H]21` the Potency [2] was “inactive” and the Potency [3] was “inactive”.
For `CC1NCCOC1c1ccccc1` (configuration not stated), the Potency [1] was “inactive” and the Potency [3] was “inactive”.
For `COC[C@@H](NC(C)=O)C(=O)NCc1ccccc1`, the Potency [1] was “inactive” and the Potency [3] was “inactive”.
In the case of `Cc1sc2c(c1C)C(c1ccc(Cl)cc1)=N[C@@H](CC(=O)OC(C)(C)C)c1nnc(C)n1-2`, the Potency [3] was “inactive”.
In the case of `O=C(NC(O)C(Cl)(Cl)Cl)NC(O)C(Cl)(Cl)Cl` (configuration not stated), the Potency [1] was “inactive” and the Potency [3] was “inactive”.
For `Clc1cccc(N2CCNCC2)c1`, the Potency [1] was “inactive” and the Potency [3] was “inactive”.
For `CC1=C2C[C@@H]3[C@@H](CC=C4C[C@@H](O)CC[C@@]43C)[C@@H]2CC[C@]12O[C@H]1C[C@H](C)CN[C@H]1[C@H]2C`, the Potency [3] was “inactive”.
In the case of `CNC(=O)N1N=C(c2ccc(N)cc2)c2cc3c(cc2CC1C)OCO3` (configuration not stated), the Potency [3] was “inactive”.
